Laboratory results taken from PubChem BioAssay AID602141 (Sanford-Burnham Center for Chemical Genomics, 2011).
Among all 360,000 compounds or so, about 1,300 (0.36%) were called active. What follows is part of a selection rich in actives, with near analogues and random picks from the rest. Values without a mark were called inactive.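 How the source made its calls: active means corrected activity change at or below -50% at 5 µM; inactive means the rest.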

experiment: cytotoxicity in KKLEB CF airway cells, primary screen, cytotoxicity control for CF NF-kB inhibitor project, cell-based, uHTS, fluorescence assay plates (AID 602141); details: KKLEB CF airway cells viability, ATPlite luminescence, overnight; at 5 µM; active compounds read low; cells stimulated with P. aeruginosa culture filtrate

Structure (SMILES)	activity change (cytotoxicity)
Clc1ccc(-c2cc(-c3ccccn3)on2)c(Cl)c1	-62.1% (active)
O=S(=O)(c1ccccc1)c1nc(Cc2ccccc2)oc1N1CCOCC1	-0.9%
CC(=O)NC(C(=O)NCC(N)=O)C(C)C (stereo unspecified)	-4.4%
Cc1ccc(C)c(NC(CC(=O)c2ccccc2)C(=O)OCC(=O)c2cccs2)c1 (stereo unspecified)	5.7%
CCOc1ccccc1NS(=O)(=O)c1cc2c3c(c1)C(C)C(=O)N3CCC2 (stereo unspecified)	7.2%
CC(C)c1ccc(/C=C2\NC(=O)NC2=O)cc1	11.8%
Cn1c(-c2ccco2)nc2cc3ccccc3cc21	-57.4% (active)
CN(CC(=O)Nc1ccc(S(=O)(=O)N2CCCC2)cc1)Cc1ccc(Cl)c(Cl)c1	-2.3%
COc1ccc(NC(=O)C2Cc3c(-c4ccc5c(c4)OCO5)ccnc3O2)cn1 (stereo unspecified)	-19.2%
C=CCOc1nc2c(c(=O)n(C)c(=O)n2C)n1Cc1ccc(Cl)cc1Cl	9.5%
Cn1c(CCNS(=O)(=O)c2ccc(F)cc2)nnc1SCc1cccnc1	-4.1%
O=C(COC(=O)c1ccccc1NC(=O)c1ccco1)Nc1ccc2c(c1)OC(F)(F)O2	-4.2%
Cc1cccc(NC(=S)N2CCC(O)CC2)c1C	-5.6%
O=S(=O)(O)CCN1CCOCC1	-2.1%
C=C(C)C(=O)O[C@H]1C/C(C)=C\C(=O)/C=C(\C)[C@H](O)[C@@H]2OC(=O)C(=C)[C@@H]21	-78.6% (active)
CCN(CC)c1nc(-c2ccccc2)cc(C(F)(F)F)c1C#N	9.1%
O=c1c2ccccc2ncn1CCCCOc1ccccc1F	5.1%
CC(C[N+](C)(C)C)OC(N)=O (stereo unspecified)	-65.7% (active)
COc1cccc2c1C(=O)c1c(O)c3c(c(O)c1C2=O)CC(O)(C(C)=NNC(=O)c1ccc(Cl)c(Cl)c1)CC3OC1CC(N)C(O)C(C)O1 (stereo unspecified)	-53.3% (active)
COc1ccc(-c2cc(C(F)(F)F)nc(S(C)(=O)=O)n2)cc1OC	-78.4% (active)
Cc1ccc2nc(-c3ccco3)c(Cc3cccc(Cl)c3)n2c1	6.4%
COc1ccc(NS(=O)(=O)c2ccc(N3CCOCC3)c(NC(=O)/C=C/C(=O)O)c2)cc1	17.8%
O=C(NCC1CCCO1)c1ccccc1-c1nc(-c2ccccc2Cl)no1 (stereo unspecified)	-12.9%

Structure (SMILES)	activity change (cytotoxicity)
COc1ccc(C(N)c2csc(NC(=O)Nc3cccc(C(F)(F)F)c3)n2)cc1 (stereo unspecified)	-18.3%
CN(C(=O)Nc1ccc(Cl)cc1)n1cnc2ccccc2c1=O	6.1%
CCCc1ccc(OCCNC(=O)c2ccccc2Br)cc1	-6.1%
Cc1ccc(S(=O)(=O)N(C)C)cc1NC(=O)CN1c2cccc3cccc(c23)S1(=O)=O	-28.1%
CCOc1ccc(NC(=S)NC(=O)/C=C/c2ccc(OC)cc2)c([N+](=O)[O-])c1	-50.2% (active)
O=C1CCCN1C(=O)COc1ccc([N+](=O)[O-])cc1	-6.8%
COC(=O)c1ccc(S(=O)(=O)NCc2ccccc2)n1C	9.6%
CC(C)Nc1nc(NCCOc2ccccc2Cl)c2sccc2n1	-5.6%
O=C(Nc1cccc(Cl)c1)Nc1ccccc1NS(=O)(=O)c1cccs1	13.5%
COc1cc(NC(=O)c2[nH]cnc2C(N)=O)cc(C(=O)Nc2cccc(C(F)(F)F)c2)c1	-61.7% (active)
Cc1ccc(-c2cc(N)on2)cc1	-5.6%
Cc1ccc2c(c1)N(CC(=O)N1CCC(O)CC1)C(=O)CO2	7.7%
O=C(Nc1ccc(S(=O)(=O)N2CCCCCC2)cc1)c1c(F)cccc1F	5.1%
Cc1c2cn[nH]c(=O)c2c(C)n1Cc1ccc(F)cc1	-2.2%
CC(=O)NC(c1cccc(F)c1)c1nc(-c2cccc(F)c2)cs1 (stereo unspecified)	-3.6%
CCOC(=O)c1c(C)[nH]c(C)c1C(=O)CSc1nc(N)cc(N)n1	13.1%
CSc1ccc(CNC(=O)c2ccc(NC(=O)C3=CSCCO3)cc2)cc1	-31.3%
CCCn1nnnc1NCc1ccc(OC)cc1	5.9%
CCOc1ccc(NC(=O)CN(C)C(=O)Cn2c(=O)cnc3ccccc32)cc1OCC	3.8%
C[C@@H]1CN([C@H](C)CO)C(=O)c2cc(NC(=O)NC3CCCCC3)ccc2O[C@H]1CN(C)S(C)(=O)=O	2.2%
COC(=O)/C=C\C(=O)Nc1cccc([N+](=O)[O-])c1	-64.1% (active)
O=C(Nc1nnc(Cc2ccc(Cl)cc2)s1)c1cccnc1	-6%
COc1ccc(C2=NO[C@@H]3C(=O)N(Cc4ccccc4)C(=O)[C@H]23)cc1OC	-0.3%
